From the supplement of paper PMC9433436
± gives the standard deviation of the averaged measurements. Over roughly 4,100 sequences, “relative kcat/Km (krel) vs genomic leader AAAGAU” has its median near 1.7; the highest 2% begin near 6.5. Shown is part of a subset that was picked to be rich in the highest values.

Molecular target: T1, E. coli RNase P holoenzyme (M1 P RNA + rnpA protein) (UniProt P0A7Y8)
T1 sequence: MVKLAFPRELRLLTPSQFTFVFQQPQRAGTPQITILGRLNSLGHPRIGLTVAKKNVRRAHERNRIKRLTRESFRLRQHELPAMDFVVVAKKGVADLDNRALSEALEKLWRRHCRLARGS
Assay: relative kcat/Km (krel) vs genomic leader AAAGAU (relative (reference leader = 1)); higher = faster RNase P cleavage
Experimental: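 HTS-Kin: a pool of ptRNA-Met (21C construct) with all 4096 combinations of 5' leader nucleotides N(-6) to N(-1) was processed in vitro by E. coli RNase P (P RNA + rnpA/C5 protein) under multiple-turnover conditions at 37 C, pH 8, 17.5 mM MgCl2. Residual substrate was Illumina-sequenced at several fractions reacted, and relative kcat/Km (krel) was computed by internal competition kinetics, calibrated to the genomic leader (AAAGAU = 1). The listed hexamer is the varied N(-6)..N(-1) leader (DNA letters), and it sits between a fixed 5' stem-loop flank (GCAUGCACGAAAGUGCGUGCUAUGAA) and the mature tRNA-Met starting GGCUACGUAGCUCAGUUGG. Two technical replicates are averaged.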

[1] = fraction of substrate reacted: ~9-10% (9.79% repeat 1, 9.1% repeat 2)
[2] = fraction of substrate reacted: ~13-16% (15.68% repeat 1, 13.17% repeat 2)
[3] = fraction of substrate reacted: ~26-29% (28.66% repeat 1, 26.4% repeat 2)

Sequence | relative kcat/Km [1] | relative kcat/Km [2] | relative kcat/Km [3]
GATCAC | 2.93 ± 0.77 | 4.27 ± 1.3 | 5.26 ± 2.1
ACTAGG | – | – | 0.408 ± 0.15
TATTCT | 3.27 ± 1.2 | 4.15 ± 0.4 | 5.78 ± 2.3
TTCGCG | – | 2.32 ± 0.79 | 3.87 ± 0.24
AGTTAA | 3.63 ± 1.5 | 5.9 ± 0.68 | 7.15 ± 2.6
AGCCAT | 3.54 ± 1.2 | 3.08 ± 0.86 | 4.77 ± 2
GCGAAT | 0.964 ± 0.25 | 1.54 ± 0.49 | 2.09 ± 0.45
AAATAA | 2.68 ± 1.5 | 2.92 ± 0.98 | 3.44 ± 1.2
TTCGAT | 1.69 ± 0.22 | 2.71 ± 1.2 | 4.44 ± 2
GTCGAC | 3.76 ± 0.29 | 5.92 ± 1.9 | 9.01 ± 3.7
TATTGC | 3.74 ± 1.7 | 4.4 ± 0.4 | 6.68 ± 3.2
TACGAG | – | 1.58 ± 0.12 | 3.95 ± 1.1
AACCGA | 2.67 ± 0.52 | 3.23 ± 0.34 | 4.66 ± 1.2
CCCTAG | 3.11 ± 1.7 | 2.55 ± 0.57 | 4.45 ± 1.2
TATGGT | – | – | 1.77 ± 1.3
GTCTAC | 4.47 ± 0.65 | 6.86 ± 2.4 | 10.1 ± 4.8
GCCATC | 2.88 ± 0.72 | 3.43 ± 1.3 | 4.62 ± 1.3
TAGTAC | 4.35 ± 1.3 | 5.28 ± 0.82 | 7.85 ± 3.4
TACGTA | 2.14 ± 0.53 | 2.47 ± 0.38 | 3.67 ± 1.2
CCTTTA | 1.51 ± 0.63 | 1.47 ± 0.27 | 2.25 ± 0.99
TTCTTC | 4.65 ± 1.6 | 5.94 ± 0.85 | 7.95 ± 3.2
CTTAGC | 2.96 ± 1.3 | 3.29 ± 1.3 | 3.62 ± 0.95
CTTTTT | 2.99 ± 1.5 | 3.27 ± 0.75 | 4.46 ± 1.3
ATAGGT | – | – | 2.15 ± 1.4
CGTCAC | 4.5 ± 2.1 | 5.37 ± 0.7 | 6.77 ± 2

Sequence | relative kcat/Km [1] | relative kcat/Km [2] | relative kcat/Km [3]
ATCAAT | 3.19 ± 0.91 | 4.2 ± 0.86 | 6.65 ± 3.1
TCCAGG | – | – | 2.14 ± 0.84
TCAGCC | 2.48 ± 0.96 | 2.37 ± 0.56 | 3.15 ± 0.59
AGTATT | 2.4 ± 0.68 | 3.14 ± 0.3 | 4.91 ± 2.2
GGCGCC | 2.72 ± 2.1 | 2.21 ± 0.42 | 3.06 ± 0.78
GTCTCA | 3.83 ± 1.2 | 5.79 ± 0.43 | 7.71 ± 2.8
GTCTGG | – | 0.567 ± 0.54 | 0.916 ± 0.067
GGCTAT | 2.25 ± 0.98 | 1.99 ± 0.48 | 2.88 ± 0.85
ACCCAC | 3.6 ± 1.7 | 3.71 ± 0.7 | 5.48 ± 1.8
ACGCAT | 1.58 ± 0.85 | 2.23 ± 0.052 | 3.39 ± 1.3
ATACGT | 0.722 ± 0.057 | 1.92 ± 1.6 | –
AGTAAT | 2.83 ± 0.62 | 3.38 ± 0.27 | 5.07 ± 2.3
CTCCAT | 4.25 ± 0.86 | 5.67 ± 1.3 | 8.48 ± 4
CAAGAT | 1.15 ± 0.24 | 0.704 ± 0.019 | 1.49 ± 0.33
TTGCAA | 1.54 ± 0.37 | 2.13 ± 0.72 | 2.92 ± 0.97
TTCCAT | 4.71 ± 0.96 | 7.43 ± 1.3 | 10.3 ± 4.6
TTCGTA | 3.36 ± 1.3 | 4.26 ± 0.22 | 6.35 ± 2.4
ATCTTA | 2.6 ± 0.64 | 3.89 ± 0.59 | 5.74 ± 2.1
GGATAA | 1.77 ± 0.4 | 2.37 ± 0.4 | 2.82 ± 1.2
CGGTCC | – | – | 0.889 ± 0.14
TTGCAC | 2.41 ± 1.3 | 2.27 ± 0.05 | 3.33 ± 0.78
TTCGCC | 4.66 ± 1.2 | 6.09 ± 1.6 | 9.48 ± 3.8
TCTGTT | 1.56 ± 0.75 | 1.38 ± 1.1 | 1.89 ± 1.2
GTATCT | 2.3 ± 0.54 | 3.23 ± 0.87 | 4.66 ± 1.9
GGCAAA | 2.21 ± 1 | 3.13 ± 0.17 | 3.46 ± 0.93
